Screening data from PubChem.
Compounds with a hit are over-represented: about 2.8% of the library has one in this group of screens.
POLI inh: qHTS for Inhibitors of Polymerase Iota | AID 588590, 2011 | Potency, µM (doses to about 115 µM), without a hit: at the highest dose activity, negative = inhibition, hits mostly inhibitors | hit rate 1% among 390,000 | Pol iota fluorescent replication assay, 10 min; note: potency is the fitted concentration of half-maximal effect
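Pol iota at 10 nM preincubated 15 min with compounds at room temperature; reaction started with fluorescent substrate, 50 nM final. Fluorescence read kinetically at 0 and 10 min; buffer-only wells as negative control.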
PI5P4Ka inh: qHTS for Inhibitors of phosphatidylinositol 5-phosphate 4-kinase (PI5P4K); max response, %; AID 652105, 2013; PI5P4Kalpha enzyme, ADP-Glo luminescence, 60 min; active compounds read low; hit rate 1.2% among 330,000; Phosphatidylinositol 5-phosphate 4-kinase type-2 alpha (Homo sapiens), P48426; active = max response of -50% or lower; inconclusive = between -30% and -50%; inactive = -30% or higher; note: value at the top dose of about 77 µM; % is set by controls: 0 for no effect and ±100 for the full control effect
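Luminescence from ADP-Glo served as readout of PI5P4Kalpha activity in a qHTS format. Reaction: enzyme, substrate, compound, ATP at 5 microM final, 60 min at RT.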
Pol beta inh: qHTS Assay for Inhibitors of DNA Polymerase Beta | Pol beta primer extension/strand displacement, fluorescence kinetic | AID 485314, 2010 | Potency, µM (doses to about 114 µM), without a hit: at the top dose activity change, negative = inhibition, usual class: inhibitors | hit rate 1.3% among 340,000 | P06746; note: potency is the fitted concentration of half-maximal effect; % is set by controls: 0 for no effect and ±100 for the full control effect
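Values derive from four-parameter Hill fits of normalized kinetic data: reads at 0 and 10 min following addition of 50 nM substrate to 10 nM Pol beta preincubated 15 min with compound.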
WRN helicase inh: qHTS for Inhibitors of WRN Helicase; Bifunctional 3'-5' exonuclease/ATP-dependent helicase WRN (Homo sapiens), Q14191; Potency, µM (doses to about 114 µM), for inactives: at the top dose activity change, negative = inhibition, usual class: inhibitors; WRN helicase unwinding, fluorescent forked duplex, kinetic; hit rate 0.46% among 360,000; note: potency is the fitted concentration of half-maximal effect; % is set by controls: 0 for no effect and ±100 for the full control effect; nearly all actives have a fitted effect of over 55% in size
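Primary qHTS, 1536-well format. 20 nM WRN + compound, 15 min RT; start with 100 nM forked fluorophore/quencher duplex, 2 mM ATP (final); kinetic read ex 525/em 598 nm.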
Pol kappa inh: qHTS for Inhibitors of Polymerase Kappa. hit rate 0.53% among 400,000. purified Pol kappa, fluorescent DNA synthesis assay, 10 min. AID 588579, 2011. DNA polymerase kappa (Homo sapiens), Q9UBT6. Potency, µM (titrated, usually from 107 µM), inactives show at the top dose activity, negative = inhibition, usual class: inhibitors; note: potency is the fitted concentration of half-maximal effect; % is set by controls: 0 for no effect and ±100 for the full control effect
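Enzyme at 10 nM met test compounds for 15 min at room temperature. Substrate addition (50 nM final) began the reaction, which was monitored by fluorescence at 0 and 10 min.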
Pol eta inh: qHTS for Inhibitors of Polymerase Eta | DNA polymerase eta (Homo sapiens), Q9Y253 | Potency, µM (top dose mostly 114 µM), inactives show at the top dose activity change, negative = inhibition, hits mostly inhibitors | hit rate 1.2% among 390,000 | recombinant Pol eta, fluorescent DNA replication assay; note: potency is the fitted concentration of half-maximal effect; % is set by controls: 0 for no effect and ±100 for the full control effect
Target sequence (Q9Y253 whole entry, looked up): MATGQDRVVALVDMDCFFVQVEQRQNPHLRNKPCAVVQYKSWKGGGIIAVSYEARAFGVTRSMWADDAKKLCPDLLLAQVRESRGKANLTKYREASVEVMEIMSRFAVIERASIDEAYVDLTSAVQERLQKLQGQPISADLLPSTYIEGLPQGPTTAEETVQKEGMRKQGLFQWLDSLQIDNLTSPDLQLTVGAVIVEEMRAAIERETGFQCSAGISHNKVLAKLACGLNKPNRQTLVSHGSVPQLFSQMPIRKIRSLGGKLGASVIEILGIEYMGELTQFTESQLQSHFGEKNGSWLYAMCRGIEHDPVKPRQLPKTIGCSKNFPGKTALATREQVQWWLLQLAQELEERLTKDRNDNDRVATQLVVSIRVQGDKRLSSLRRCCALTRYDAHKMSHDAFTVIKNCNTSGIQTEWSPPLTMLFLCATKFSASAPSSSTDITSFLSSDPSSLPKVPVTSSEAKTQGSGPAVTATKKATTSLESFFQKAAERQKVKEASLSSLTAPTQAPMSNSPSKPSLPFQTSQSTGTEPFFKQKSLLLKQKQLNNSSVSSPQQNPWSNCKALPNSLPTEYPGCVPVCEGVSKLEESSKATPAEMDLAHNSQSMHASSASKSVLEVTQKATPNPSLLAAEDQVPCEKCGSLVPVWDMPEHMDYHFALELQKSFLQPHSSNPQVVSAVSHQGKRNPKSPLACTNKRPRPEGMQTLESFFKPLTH
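Fluorescent replication assay: 50 nM final substrate added after a 15 min room-temperature compound preincubation with 10 nM enzyme. Signal taken at 0 min and again at 10 min.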
Active calls of the source: *; ? = inconclusive; / = not tested or not shown; ! = not confirmed by another sample; [ ] = another dose, or the depositor's remark. Unless noted, calls come from the whole dose curve; as a rule, active = well fitted curve in the direction sought with a large enough effect; inconclusive = small, poorly fitted or top-dose-only effect, or another doubt; inactive = no such curve, though single readings can be large; an effect the other way counts as inactive or inconclusive.

SMILES	POLI inh	PI5P4Ka inh	Pol beta inh	WRN helicase inh	Pol kappa inh	Pol eta inh
CCNc1ccccc(C(=O)/C=C/c2ccc3c(c2)OCO3)c1=O	?	-56*	56µM*	56µM*	25µM*	10µM*
CCOC(=O)N1CCC(NC(=O)c2ccc3c(c2)N(Cc2cc(C)ccc2C)C(=O)c2ccccc2S3=O)CC1 (centres undefined)	4%	/	38%	/	0%	-10%
O=C(O)Cc1c[nH]c2ccccc12	6%	0	/	-9%	-8%	-11%
COc1ccc2[nH]c3c(=O)n(Cc4ccc(C(=O)N5CCC(C(N)=O)CC5)cc4)c(=S)[nH]c3c2c1	7%	-59*	2%	-9%	-11%	-27%
COc1ccc(C(=O)c2sc(Nc3cc(Cl)ccc3C)nc2N)cc1OC	?	/	28µM*	/	-17%	-16%
CCOC(=O)CSC1=NC(=O)/C(=C/c2ccc(Br)cc2)S1	-8%	-55*	6%	-28%	3%	-6%
O=C(CC1N=C2c3ccccc3N=C(SCc3ccccc3F)N2C1=O)NCCc1ccccc1 (centres undefined)	3%	/	-15%	/	2%[60.1 µM]	-10%
COc1cc(C(=O)N/N=C/c2ccc3c(c2)c2ccccc2n3C)ccc1O	18µM*	-18	25µM*	-7%[11.6 µM]	?	16µM*
Cc1ccc(N(Cc2cc3ccccc3[nH]c2=O)C(=O)c2cccc(Cl)c2)cc1	?	/	-3%	/	-2%	-25%
Cc1ccc(CNc2ccc(N3CCOCC3)cc2)s1	?	-5	15%	3%	-1%	5%
COc1cc2c(NC3CCN(C)CC3)nc(N3CCCN(C)CC3)nc2cc1OCC1CCNCC1	?	/	/	/	0%	/
O=C(CN1C(=O)S/C(=C\c2cc(Cl)c(O)c(Cl)c2)C1=O)Nc1ccccc1	?	-86*	13%	-3%[11.6 µM]	-18%	?
COc1ccc(-c2nc3cccc(C)n3c2Nc2ccc(C)cc2)cc1	-6%	/	/	/	-9%	/
O/N=C/c1cc(Br)ccc1OCc1ccc(F)cc1	7%	-1	/	-6%	-23%	-8%
COc1cccc(-n2c(-c3ccccc3F)nc3c(cnn3-c3ccc(C)cc3)c2=O)c1	16µM*	/	5%	/	-16%	-10%
CCOc1cc(/C=C2/C(=O)N(c3ccccc3)N=C2C)ccc1OC(=O)c1ccco1	1µM*	/	3%	?	-28%	-19%
COc1ccc(/C=C/C(=O)Nc2ccc3nc4c(c(Nc5ccccc5OC)c3c2)CCCC4)cc1	?	/	12%	/	-43%	7%
C/C(=N\NC(=O)CSc1nc(C)[nH]c1[N+](=O)[O-])c1ccc(F)cc1	24%	-67*	4%	-1%	-3%	-4%
CN(C)c1ccc(/C=C2\C=Cc3ccccc32)cc1N	13%	/	/	/	-10%	/
O[C@@H]([C@H](O)[C@H](O)CBr)[C@H](O)CBr	-4%	-62*	/	-2%	20%	-12%
COc1cc2nc(Nc3cccc(F)c3)nc(N)c2cc1OC	-13%	-15	?	-19%	-35%	?
Cc1ccc(NC(=O)CSCC(=O)Nc2ncc3c(n2)CC(c2ccco2)CC3=O)cc1 (centres undefined)	28µM*	/	?	-35%	?	?
CN=CC1=C(O)c2ccccc2C1=O	-12%	/	30%	0%	1%	-8%
COc1cc2c3cc1OCc1c(O)c(OC)cc4c1C(Cc1ccc(cc1)Oc1cc(ccc1O)CC3N(C)CC2)N(C)CC4 (centres undefined)	-6%	/	/	/	-11%	/
COC(=O)C1=C(C)N(Cc2ccco2)C(=O)C1	11µM*	1	-17%	-35%[57.1 µM]	45µM*	13µM*
SMILES	POLI inh	PI5P4Ka inh	Pol beta inh	WRN helicase inh	Pol kappa inh	Pol eta inh
COc1ccccc1NS(=O)(=O)c1cc(N)ccc1N1CCCC1	79µM*	?	/	-24%	-12%	-25%
O=C1NN(c2ccccc2)C(=O)C1=Cc1ccccc1O	/	-5	/	2%	/	7%
CCOC(=O)C1=C(C)NC(=O)NC1c1ccc(Br)o1 (centres undefined)	70%	-8	2%	-3%	-1%	-12%
N#C/C(=C\c1ccccc1)C(=O)Nc1sc2c(c1C(N)=O)CCC2	?	/	-1%	/	-19%	-13%
O=C(COc1ccc(-c2ccccc2)cc1)NNC(=O)Nc1ccc(F)cc1F	12%	-16	8.9µM*	-16%	-2%	?
CCOC(=O)c1cccc(NC(=O)CCn2nc(C)c3c(C)n(-c4ccccc4)nc3c2=O)c1	2%	/	21%	/	8%	3%
CC(=O)c1ccc2c(c1)C1C=CCC1C(c1ccncc1)N2 (centres undefined)	32µM*	-5	?	-33%	-13%	?
COC(=O)c1ccccc1-c1ccc(C(c2c(C)[nH][nH]c2=O)c2c(C)[nH][nH]c2=O)o1	7.9µM*	1	9%	-17%	-7%	?
COc1cc(/C=N/NC(=O)c2ccncc2)cc(OC)c1OC	10%	5	-26%	3%	-5%	-7%
Cn1c(=O)n(Cc2ccccc2Cl)c(=O)c2c1[nH]c(=S)n2C	32%	-56*	2%	?	-11%	-7%
Cc1ccc(-n2nc3c(=O)n(CC(=O)NCc4ccco4)nc(C)c3c2C)cc1	22%	/	19%	/	4%	0%
Cc1ccc(C)c(N2CCN(C(=O)CCCCCn3c(=O)[nH]c4ccccc4c3=O)CC2)c1	-9%	/	10%	/	-7%[60.1 µM]	-4%
CC(/C=C/C1(O)C(C)CC(O)CC1(C)C)OC1OC(CO)C(O)C(O)C1O (centres undefined)	?	7	25µM*	-15%	56µM*	35µM*
CNC(=O)c1ccc2nc(-c3ccco3)c(-c3ccco3)nc2c1	8.9µM*	/	/	/	8.9µM*	/
COc1ccccc1/C=C/C=N/NC(=O)c1cc(-c2ccco2)[nH]n1	?	-72*	25µM*	-22%	?	?
Cc1nnc(SCC(=O)N/N=C/c2cc(Cl)c(O)c(Cl)c2)s1	-7%	-79*	-6%	-14%	-11%	?
CO[C@@]1(NC(=O)CSCC#N)C(=O)N2C(C(=O)O)=C(CSc3nnnn3C)CSC21 (some centres undefined)	/	/	/	/	-4%[60.1 µM]	/
O=C1CSC(=Nc2ccccc2)N1Cc1ccccc1	-21%	-2	43%	-33%[57.1 µM]	-2%	-6%
NS(=O)(=O)c1ccc(N=Nc2c(O)c(C(=O)O)cc3ccccc23)cc1	?	-95*	35µM*	-9%[11.6 µM]	-9%	40µM*
Oc1c(Br)cc(/C=N/n2c(-c3ccccc3)n[nH]c2=S)c(O)c1Br	?	-85*	88%	?	40µM*	10µM*
O=C(N/N=C/C(Cl)=C/c1ccc([N+](=O)[O-])cc1)C(=O)Nc1ccccc1C(=O)O	18µM*	-50*	20µM*	?	?	45µM*
